High-throughput results from PubChem BioAssay.
A selection: hits, their analogues and other compounds. The true share with any hit is near 19%.
HT1080NT lethal – kills 2HG-producing HT-1080-NT fibrosarcoma cells; HT-1080-NT fibrosarcoma viability, CellTiter-Glo ATP luminescence, 48 h; Potency, µM (series often up to 46.1 µM), for inactives: top-dose activity, negative = less viability, hits mostly cytotoxic; actives 1.6% (n = 360,000); AID 686970;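 note: NT is the 2HG producing partner of a matched IDH1 knockdown line; 0% = DMSO-treated cells and -100% = media-only wells without cells; nearly all actives have a fitted effect of over 55% in size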
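Viability by CellTiter-Glo luminescence after 48 h compound exposure at 37C of HT-1080-NT cells (750/well, RPMI, 5% FBS). % activity scaled between DMSO wells and medium-only wells, then curve-fitted and categorized by curve class.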
DT40 TDP1 no CPT – qHTS for Inhibitors of human tyrosyl-DNA phosphodiesterase 1 (TDP1): qHTS in cells in absence of CPT | DT40 Tdp1-/- hTDP1 cells, no CPT, ATP luminescence, 48 h | Potency, µM (titrated, usually from 46.2 µM), inactives show at the top dose activity change, negative = growth inhibition, most hits filed as inhibitors | actives 15% (n = 420,000) | AID 686978, 2013; note: nearly all actives have a fitted effect of over 55% in size
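Cells were dispensed at 400 per well, compounds added by pin tool, plates incubated ≥48 hr at 37 °C, then CellTiter-Glo added for 30 min at room temperature before luminescence reading. Line: DT40 Tdp1-/- complemented with hTDP1; camptothecin omitted.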
KB-V1 cytotox – kills drug-selected multidrug resistant KB-V1 cells; KB-V1 MDR cells viability, CellTiter-Glo, 72 h; Potency, µM (doses to about 46.1 µM), most hits filed as cytotoxic; actives 3.4% (n = 400,000); AID 1347076; note: nearly all actives have a fitted effect of over 60% in size
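Cells of the MDR subline KB-V1 are plated, dosed with compound at multiple concentrations, and incubated 72 h at 37 degrees C; CellTiter-Glo is then added and luminescence read after 10 min.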
TDP1 cell CPT – growth inhibition of DT40 Tdp1-/-;hTDP1 cells with camptothecin (screen for TDP1 inhibitors); actives 12% (n = 420,000); Potency, µM (titrated, usually from 46.2 µM), inactives show top-dose activity change, negative = growth inhibition, most hits filed as inhibitors; chicken DT40 Tdp1-/-;hTDP1 cells + 20 nM CPT, ATP luminescence, 48 h; note: nearly all actives have a fitted effect of over 55% in size
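Chicken DT40 Tdp1-/- cells complemented with human TDP1, 400 cells/well, exposed to compounds plus 20 nM camptothecin for at least 48 h at 37 C; viability read as ATP content by CellTiter-Glo luminescence.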
KB-3-1 cytotox – kills parental KB-3-1 adenocarcinoma cells; KB-3-1 viability, CellTiter-Glo ATP luminescence, 72 h; Potency, µM (top dose mostly 46.1 µM), usual class: cytotoxic; AID 1347075; actives 1.4% (n = 400,000); note: nearly all actives have a fitted effect of over 60% in size
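Parental KB-3-1 adenocarcinoma cells in phenol-red-free DMEM with 10% FBS were pin-treated with compounds at several concentrations, incubated 72 h at 37 °C, and viability read by CellTiter-Glo luminescence; concentration-effect curves were fitted after normalization.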
HT1080 IDH1KD tx – HT-1080 IDH1 knockdown cell toxicity (counter line); HT-1080 IDH1 knockdown viability, ATP luminescence, 48 h; Potency, µM (titrated, usually from 46.1 µM), inactives show at the highest dose activity, negative = toxicity, most hits filed as cytotoxic; actives 2% (n = 360,000);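 note: 0% = DMSO wells and -100% = cell-free medium wells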
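In this qHTS, HT-1080 cells depleted of IDH1 are exposed for 48 h at 37 °C to compound titrations. Toxicity is scored from CellTiter-Glo luminescence, with DMSO as full viability and medium alone as none.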
Numbers without * were called inactive; i = inactive; ? = inconclusive; . = no result given; ! = not confirmed by another sample; [ ] = dose if it differs, or a comment. Calls come from the whole dose curve; as a rule, active = well fitted curve in the direction sought with a large enough effect; inconclusive = small, poorly fitted or top-dose-only effect, or another doubt; inactive = no such curve, though single readings can be large; an effect the other way counts as inactive or inconclusive. Unless noted, % is set by controls: 0 for no effect and ±100 for the full control effect; potency is the fitted concentration of half-maximal effect.

SMILES	HT1080NT lethal	DT40 TDP1 no CPT	KB-V1 cytotox	TDP1 cell CPT	KB-3-1 cytotox	HT1080 IDH1KD tx
CC1CC(N(C(=O)c2ccco2)c2ccccc2)c2ccccc2N1 (stereo not given)	-22%	15µM*	i	?	i	?
C/C(=C\C(=O)c1ccc(Br)cc1)NCc1ccccc1	1%	-14%	?	-2%	i	14%[9.24 µM]
Cc1cc(=O)oc2c3c(cc(OCC(=O)Nc4cccnc4)c12)OC(C)(C)CC3	11%	-24%	i	-2%	i	8%
C/C(=N\NC(=O)c1cc(C)nc2ccccc12)c1ccco1	5%	1%	i	12%	i	16%
Cc1c(Cl)cccc1Nc1nc2ccc(C(=O)c3ccccc3)cc2n2cnnc12	.	23µM*	i	?	i	.
Cc1ccc(CN2C(=O)C(O)(c3c(C)[nH]c4ccccc34)c3ccccc32)cc1 (stereo not given)	.	4.6µM*	i	6.5µM*	i	.
COCCCC/C(=N\OCCN)c1ccc(C(F)(F)F)cc1	?	21µM*	?	13µM*!	?	18µM*!
CCCNC(=O)Cn1sc2nc(C)cc(C)c2c1=O	-30%	4.1µM*	i	3.7µM*	?	?
C[C@H](CO)N1C[C@H](C)[C@H](CN(C)Cc2ccccc2)Oc2ccc(NC(=O)Nc3ccc(F)cc3)cc2C1=O	?	?	i	?	?	?
CCOC(=O)/C(C#N)=C\c1cccnc1	-20%	0%	i	6%	i	-8%
COc1ccc(-n2cc(-c3ccccc3)nc2SCC(=O)Nc2ccccc2C)cc1	.	?	i	?	i	.
CCc1nc2ccc(C(=O)N(CC)CCN(C)C)cn2c1N(C=O)CCC(C)C	8%	-7%	i	?	i	29%
CCN(C(=O)c1nn(C)c2c1CSc1ccccc1-2)c1cccc(C)c1	.	21µM*	.	12µM*	.	.
O=C(c1nn2c(C(F)(F)F)cc(-c3ccco3)nc2c1Br)N1CCCc2ccccc21	23µM*	12µM*	23µM*	16µM*	?	10µM*
COc1ccc(C(=O)Nc2ccccc2C(=O)Nc2ccccc2C(=O)O)cc1	-18%	23µM*	i	18µM*	?	-21%
CCCCc1c(-c2ccc(F)cc2)ncn1CCc1ccccc1OC	?	21µM*	12µM*	?	?	?
CCOc1ccc(OCC)c(NC(=O)CSc2nc3ccccc3c(=O)n2C)c1	-14%	21µM*	i	16µM*	i	-25%
O=C(NCCS(=O)(=O)NCCc1ccccc1)c1ccccc1	-1%	-11%	16µM*	-1%	i	-4%
C=Cc1ccc(Cn2c(C)c(C(=O)NCc3ccc(C#N)cc3)sc2=O)cc1	-13%	16µM*	18µM*	16µM*	?	-27%
O=C(CN1C(=O)C(=O)N(C2CCCC2)C1=O)Nc1cc(Cl)ccc1[N+](=O)[O-]	-2%	-13%	.	-11%	.	-3%
CCOc1ccccc1N1CC(C(=O)Nc2ccc(S(=O)(=O)N3CCCCC3)cc2)CC1=O (stereo not given)	13%	13µM*	i	13µM*	i	15%
COc1ccc(-c2noc(CN(C(=O)c3ccc4c(c3)OCO4)C(C)C)n2)cc1OC	-5%	?	?	?	i	2%
CCCC(=O)N(Cc1cc2cccc(C)c2[nH]c1=O)c1ccccc1OC	7%	?	i	?	i	13%[9.24 µM]
CCC(=O)Nc1ccc(NC(=O)c2cc3ccccc3o2)cc1	11%	-18%	i	-6%	i	0%
O=C(CCC1N=C2c3ccccc3N=C(SCc3ccc(F)cc3)N2C1=O)NC1CCCCC1 (stereo not given)	.	10µM*	i	21µM*	i	.
SMILES	HT1080NT lethal	DT40 TDP1 no CPT	KB-V1 cytotox	TDP1 cell CPT	KB-3-1 cytotox	HT1080 IDH1KD tx
N#Cc1ccc(CN2CCN(C(=O)CNC(=O)Cc3ccccc3)CC2)cc1	-4%	-1%	i	-4%	i	-1%
CCOc1ccccc1OCCOCCOc1ccccc1[N+](=O)[O-]	2%	10µM*	?	-27%	i	1%
Cc1cc(C)c(NS(=O)(=O)c2ccc(NC(=O)c3cccs3)cc2)c(C)c1	0%	-11%	i	-5%	i	-9%
Cc1c2c([n+]3n1CCC3)CC(C)(C)CC2=O	0%	2%	i	-6%	i	5%[9.24 µM]
COc1ccc(C(CC(=O)c2ccccc2)C2CCCCC2=O)cc1 (stereo not given)	6%	-29%	?	16µM*	i	-7%
O=C(NCCN1CCOCC1)C1CC(=O)N(c2ccc(Cl)cc2)C1 (stereo not given)	10%	-21%	?	1%	i	6%
CN(c1ccc(F)cc1)S(=O)(=O)c1ccc(Cl)c(C(=O)OCC(=O)NCc2ccco2)c1	1%	?	?	-7%	i	2%
O=C(NC(=S)N1CCN(C/C=C/c2ccccc2)CC1)c1cccnc1	-5%	5%	i	-2%	i	0%
COCCNc1nc(-c2ccccc2C(F)(F)F)nc2ccccc12	.	-16%	.	-8%	.	.
CCCCc1ccc(-n2nc3ccc(NC(=O)c4cc5ccccc5o4)cc3n2)cc1	.	10µM*	i	?	i	.
O=C1CCC(CCC(=O)N2CCCC(C(=O)c3ccc4c5c(cccc35)CC4)C2)=NN1 (stereo not given)	-5%	-24%	i	?	i	-8%
COc1ccc(CC(N)c2csc(Nc3cccc(OC)n3)n2)cc1 (stereo not given)	26µM*	13µM*	?	15µM*	i	-25%
CCCn1c(CCC(=O)Nc2ccc(C)c(Cl)c2)nc2cccnc21	.	?	i	?	i	.
